Results taken from the supplement of paper PMC3334620.
The full ranking holds about 33,000 sequences; the median of “E-score (-0.5 to 0.5)” is about -0.041, and the highest 2% start at about 0.37. For the sample, the highest values were picked, then their nearest neighbours and some sequences at random.

molecular target: T1, Ecm22 (UniProt Q05958); experiment: PBM E-score (8-mer binding enrichment) (E-score (-0.5 to 0.5)); higher = stronger / more preferred TF binding; conditions: protein concentration: 200 nM; construct: GST-full length
T1 sequence: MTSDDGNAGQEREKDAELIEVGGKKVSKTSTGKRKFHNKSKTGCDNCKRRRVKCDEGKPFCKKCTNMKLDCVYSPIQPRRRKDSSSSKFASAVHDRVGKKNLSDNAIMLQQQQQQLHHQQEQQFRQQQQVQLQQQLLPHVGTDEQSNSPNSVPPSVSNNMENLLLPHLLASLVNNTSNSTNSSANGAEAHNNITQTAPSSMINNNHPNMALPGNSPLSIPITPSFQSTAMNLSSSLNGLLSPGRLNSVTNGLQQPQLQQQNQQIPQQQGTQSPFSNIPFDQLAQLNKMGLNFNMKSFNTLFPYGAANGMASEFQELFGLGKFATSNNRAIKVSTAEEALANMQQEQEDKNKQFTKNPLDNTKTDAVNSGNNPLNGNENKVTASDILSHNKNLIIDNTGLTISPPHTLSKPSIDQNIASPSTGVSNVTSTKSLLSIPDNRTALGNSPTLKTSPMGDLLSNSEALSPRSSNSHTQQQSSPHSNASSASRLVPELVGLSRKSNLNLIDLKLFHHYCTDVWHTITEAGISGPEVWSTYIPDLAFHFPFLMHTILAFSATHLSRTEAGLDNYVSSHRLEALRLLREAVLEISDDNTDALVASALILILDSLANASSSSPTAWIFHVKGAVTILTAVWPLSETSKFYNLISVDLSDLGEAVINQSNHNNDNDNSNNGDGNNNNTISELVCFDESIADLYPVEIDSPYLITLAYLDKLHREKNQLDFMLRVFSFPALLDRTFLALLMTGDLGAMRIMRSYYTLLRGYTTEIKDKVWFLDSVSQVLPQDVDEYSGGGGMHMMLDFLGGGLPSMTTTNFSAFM
Protocol: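 Universal 'all 10-mer' protein binding microarrays (Agilent AMADID 015681) probed with GST-tagged S. cerevisiae TFs (full-length or DBD) made by in vitro transcription/translation (PURExpress), about 100-200 nM. Bound TF was detected with fluorescent anti-GST. Each ungapped 8-mer (which stands for itself and its reverse complement) is scored by the PBM enrichment score (E-score), a modified Wilcoxon-Mann-Whitney statistic from -0.5 to +0.5, computed with the Universal PBM Analysis Suite. Scale: above 0.35 generally sequence-specific binding.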

Sequence	PBM E-score
AGTACGGC	0.339
GTACGAAC	0.475
CGTACACA	0.402
GATCGGGA	0.0412
TCCAATCA	-0.115
AACGAAAG	0.399
CACTCGAA	0.0641
CAAATGCC	-0.27
AGTATAAC	0.0917
CTGTATAA	0.0431
GCGAGTAA	0.114
AAGCGCGT	0.0575
GAACGAAC	0.453
TCGAACCA	-0.029
TAAGGATA	0.00857
GAAACGAC	0.41
CGTAGCGC	0.273
TAAGTGCA	0.0499
CCTCGGAC	0.246
CTGAACCC	0.0346
TCCAGGGA	-0.173
TCGTAAAA	0.476
CGTACGTA	0.367
CCGCAACG	0.377
CAATTCGC	0.0698
GGACCTCA	-0.206

Sequence	PBM E-score
GCGAGGCA	0.296
ATAAACTA	0.0319
AACGACCC	0.386
ACATGCCC	-0.0896
CTAAGCGA	0.385
AATTCTAT	-0.104
ACGTCGTG	0.117
CGTACGCC	0.3
AGCGACGA	0.195
CTAACCGC	0.0805
CTGAACTA	-0.092
ATCACAAG	-0.0512
AAGTTTGT	-0.176
GGTTCCAC	-0.237
CGCGTTCA	0.185
CGATCGTC	0.104
ATGAGAGG	-0.151
AGCGTACG	0.351
GCTGGCAC	-0.325
AAGCCATA	-0.0528
GCACGAAA	0.103
ACGTAGTC	-0.158
ACCGTAGC	0.163
AAGGGCTG	-0.377
CCTAGGAG	-0.239
AAACGACC	0.45

Sequence	PBM E-score
ATATCGTC	0.0456
CGTCGTCC	-0.054
TAATACTA	0.114
CTGGCTCC	-0.202
ATAGTGAT	0.176
CTACGAGC	0.413
AGACGAGG	0.202
ACGTTTAG	0.33
AACGACAG	0.412
ACGAAATA	0.381
CCGAGCGA	0.237
CGCAACGC	0.0974
ACCGTACA	0.371
GAATCGCA	-0.0229
CTACTTCC	0.0408
CATACGGA	0.362
AAACGGTT	0.262
CGCCAGAC	0.00345
CTCCTTCC	-0.152
ACCGTATG	0.325
AGGCTCCA	-0.369
CCGCGTAC	0.231
CCTTTACG	0.329
GCGTCGTA	0.471
GACCTTCA	-0.0961
GCATGCCA	0.0106

Sequence	PBM E-score
ATGGTCTG	-0.0872
AGTTTATA	0.15
CGTATAAG	0.466
GGCACAAC	-0.169
CGCAACGA	0.448
CAGCAATG	-0.198
ACGTTCCC	0.269
ACAACTCC	-0.151
GGATACGA	0.45
CGGTACCA	-0.0083
AATAAACT	-0.0489
TACTGACA	0.0366
TAGTACGA	0.443
CTTCGTGC	0.0216
GCACGACA	0.114
CGCACCAC	0.0793
AATCGTTC	0.426
ACGTAGCA	0.0433
CACTGGGG	-0.267
GAACCGTA	0.248
CCCGCAAA	0.148
CCTCCTTA	0.032
AGTACCAT	0.0273
TCATACAA	-0.115
CGAACAAA	0.2
CGCATACC	0.16

Sequence	PBM E-score
CCCGTTGC	0.111
CTGCGGGC	-0.163
ATAAGCGA	0.332
ACGACTCA	0.238
AGAGCGGC	-0.228
TCGTTCCA	0.475
AGACAGCA	-0.143
ACGAGGCT	0.382
GGATGGTA	-0.0324
CAGTCGGA	-0.067
AAGGTACT	0.0334
CACGATAA	0.00212
CAATACGA	0.403
ATCCTACC	-0.186
ACGAGGTC	0.389
CTAATGAG	-0.0357
CCGACGCA	0.00712
AAACCTTA	0.0879
CAAGCCGC	-0.0639
GAACGAGA	0.464
GCCCTATA	-0.00087
AGGCTCTC	-0.162
TGTGTCAA	-0.0896
GGGTCGAA	-0.0301
AACGATGA	0.386
CATGAAAA	0.00915

Sequence	PBM E-score
GGTACACC	0.0576
CCGAGGTC	0.11
GATACGGA	0.285
CAATACGC	-0.0345
CCGTACTA	0.341
GTCGCTTA	0.37
GTTCCAAC	0.135
GTTGACCA	-0.16
ATAGCTCC	-0.169
CGGGTCTC	0.00746
AGATAGCT	-0.0945
ATAGGTTC	0.00586
CGCGTATA	0.403
CCATTCCA	-0.228
CCACCGTA	0.34
CGCAGTAC	0.174
TCGTAAGA	0.407
CACGAGAA	0.143
AGACCTTG	-0.252
GAATTGTC	-0.0741
AGACCCGC	-0.00174
CATGCTCA	-0.229
CAAAAGGG	-0.181
AAGCGAAT	0.277
ACCCCCGG	-0.189
AGTTTATC	0.0904

Sequence	PBM E-score
AGTACATA	-0.0214
GGATCCCC	-0.0315
TGCGACAA	0.141
CTACGATC	0.325
GAGGCTCA	-0.237
AATCGATT	0.0191
CGCGCGGC	0.225
CTGTTGCC	-0.265
CCGGTCTA	-0.0788
GATCGTAA	0.387
TAGCTGAA	0.0371
CACGAACG	0.312
CGAACGAC	0.389
CATGCAAC	0.0872
ATTCGTAA	0.405
AGTACACA	0.18
CCTCATAG	-0.183
GACGAAAC	0.287
CAGGCTTA	-0.245
AACGAGAC	0.451
CGACGACC	0.154
ACTTTACG	0.394
ATTACTTC	-0.0783
AGAAGGCA	-0.166
ACAGATCT	-0.159
GCCTGCGC	-0.272

Sequence	PBM E-score
CACTCTCG	0.174
CCGCGACG	0.0789
GGTACGAA	0.486
TCTTCGAA	0.108
ACAATGGA	-0.0436
GACGAGGC	0.163
CTTGTGAA	-0.226
CACTCGGA	0.198
CGCGGATA	0.188
AAAAACAG	-0.0439
AGTAAACC	-0.0723
CCCGTACA	0.368
AGGTACGC	0.217
CCGTCGGA	0.0756
CCTCGTTA	0.402
ATGATACC	0.146
CGTTCAAA	0.361
ATCATACG	0.404
ACCGAAGG	0.107
CTCGTAGA	0.376
CAGGAACG	0.463
ATCCCACA	-0.176
CCCGCTGA	-0.32
CCACTCCG	0.019
AACTCGTG	0.228
AGCGATAT	0.222

Sequence	PBM E-score
CCGGTACA	0.0868
ACAACCGC	0.111
CAGGGTGA	-0.192
GCGAGCAA	0.198
AAACTGTT	-0.124
GGTACCGA	0.103
CATTCGTA	0.407
AGTAAACA	0.0411
TCGGGTCA	0.241
CCTTACGC	0.205
CCCCGTAA	0.211
ATACGACA	0.469
GTTCCGTA	0.389
ATTCGTGA	-0.00041
ATACGAGC	0.49
GTATCGAA	0.161
CCGTCGTC	0.0655
ACTTTGTG	0.118
CAATCTAG	-0.0844
TCCGCCAA	-0.121
ACGCTGGA	0.126
AGTACAAC	0.0262
ATTAAACG	0.449
CGCGTTAC	0.159
ATGGAACA	-0.322
CGGCGAAA	0.0597

Sequence	PBM E-score
CTTCGTAC	0.477
AATGGGCA	-0.0348
ATTTTCCA	-0.0726
CTATCGAA	0.0456
ACGAGAGC	0.399
ACGAAATC	0.285
GAGTCACA	0.0764
CCGGTGGC	-0.135
CTGTATAC	0.207
ACACCCCT	-0.271
CGTATGAG	0.354
AACGAGTA	0.433
GTTCGTGA	0.141
CCCGATCA	0.197
ACCGTCGT	0.404
AGTACCCC	-0.0697
TGAAGTCA	-0.133
GGTTGTCA	-0.195
AACGTATT	0.229
AAAACGAG	0.362
GACGACAC	-0.0609
CACGAGAG	0.0712
AATGAGTC	-0.0397
TCACGACA	0.00255
ATCGTAAC	0.368
CTCCCGTC	0.121

Sequence	PBM E-score
AAACGAGA	0.463
CGTACGGC	0.385
ATTAACGG	0.226
GGTACGTA	0.319
CATTTAGC	0.0683
CCCGTTTC	0.216
ACGTTATG	0.163
CCACGAAC	0.201
ACCGCAGC	-0.0492
TAGTCCAA	-0.157
ATTGCTTC	0.0317
CTCGCTCC	0.405
ACGATCAG	0.224
CCTAAAAG	-0.201
CACGTACC	0.285
CGTTTATA	0.426
CGTACAGC	0.427
CCGACGAG	0.165
AAAGACGC	-0.118
AAGCCGTC	-0.0956
CATACAAG	-0.122
ACGGTACT	0.0921
ACACGAAC	0.237
GGGTCGTA	0.439
CGCGATCA	0.179
GCAGGTCC	0.0428

Sequence	PBM E-score
ATAGCCCC	-0.223
ATCATACC	0.00527
CTCGCACC	0.31
ACCCTCGA	-0.16
TAACGAGA	0.369
ATCGTTCG	0.373
AACGTCGA	0.178
CGTCGTGC	0.177
GTACGGCA	0.395
ACCATTTG	-0.0622
ATTGCGCG	0.148
ATTTCGTC	0.0861
GACGAGAA	0.138
CTTTCGTC	0.0061
CCCTTCCA	-0.32
CCTTCCGC	-0.184
AGCAACGA	0.407
AGCAATAG	-0.0955
ACGAGGGA	0.41
AATAAACG	0.41
CAATACGG	0.0307
AGACAAAG	0.0946
CACGACGG	0.167
CAACGATC	0.175
ACGAGGCA	0.401
ACCCCCTC	-0.274

Sequence	PBM E-score
CTAGGAAA	-0.209
ACAACCGA	0.26
GGTCCACC	-0.214
GACGTATA	0.365
ACGTACGA	0.441
AAAGATTG	-0.286
GAGCGAGA	0.377
AGATTCCT	-0.227
ATAATTAT	0.311
CTTTGGAC	-0.0902
AATGGAAA	-0.198
GTTACGAA	0.404
AACATACT	0.0945
GGTACACA	-0.126
CCGGTACG	0.448
CGTTTGGC	0.394
AGCCGTAT	0.315
GAGAACAA	0.124
CGCCCGAA	0.0388
CGAACGAA	0.393
TGGACCAA	-0.206
AGTGACAT	-0.283
ACGAACAT	0.386
GGGAACGA	0.492
CCCGAGCG	0.173
AACGATCT	0.381

Sequence	PBM E-score
AGCGAGGG	0.249
CTACGGTA	0.0823
AACGATGG	0.374
AGGAACGC	0.208
ACACCGTA	0.313
ACAGACCA	-0.0504
ACCGACAT	0.217
GGACGACC	-0.107
ACGAACGC	0.362
GGCTGAAC	-0.0835
CGACGAGC	0.162
GAAACGCC	0.0403
ACTCAGTC	-0.147
TGACGAAA	0.061
